# Target: T1, GST-Aq-NF-kB (Amphimedon queenslandica, UniProt A9Y5G7 2-389)
# T1 sequence: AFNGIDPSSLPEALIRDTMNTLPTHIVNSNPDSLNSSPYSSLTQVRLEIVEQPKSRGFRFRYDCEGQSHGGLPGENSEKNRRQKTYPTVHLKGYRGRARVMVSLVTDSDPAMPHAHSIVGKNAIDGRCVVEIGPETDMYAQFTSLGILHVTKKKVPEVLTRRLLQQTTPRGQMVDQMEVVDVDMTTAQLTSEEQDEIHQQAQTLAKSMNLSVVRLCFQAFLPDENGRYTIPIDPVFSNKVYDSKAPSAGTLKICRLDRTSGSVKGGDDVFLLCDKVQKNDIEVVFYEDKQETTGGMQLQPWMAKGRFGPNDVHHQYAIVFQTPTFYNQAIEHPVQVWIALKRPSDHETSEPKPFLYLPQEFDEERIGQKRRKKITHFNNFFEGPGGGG
# Test: protein-binding microarray (PBM); PBM: ~300 nM protein, 6 mM HEPES pH 7.8, 80 mM KCl, 0.5 mM EDTA, 0.5 mM EGTA, 6% glycerol, 35 ng/ul poly-dIdC, 1% milk, 1 h, room temperature; Ap Aiptasia and Nv Nematostella (sea anemones) / Co Capsaspora / Aq Amphimedon (sponge) / Dm Drosophila / Hu human; RHD is the Rel homology domain; high values mean tight binding
# Settings: dsDNA, one strand shown
row,Sequence,binding signal [z-score]
1,CCGATTAACATCAGAGAAATTCCTGATGTTAATCGGGTCTTGATTCGCTTGACGCTGCTG,1.65
2,CCGATTAACATCACGAAATTTCCTGATGTTAATCGGGTCTTGATTCGCTTGACGCTGCTG,1.65
3,CCGATTAACATCACGGAATATCCTGATGTTAATCGGGTCTTGATTCGCTTGACGCTGCTG,1.48
4,CCGATTAACATCAGGAACTGCCCTGATGTTAATCGGGTCTTGATTCGCTTGACGCTGCTG,2.36
5,CCGATTAACATCAGGACATTCCATGATGTTAATCGGGTCTTGATTCGCTTGACGCTGCTG,1.23
6,CCGATTAACATCAGAATTGCCCATGATGTTAATCGGGTCTTGATTCGCTTGACGCTGCTG,1.1
7,CCGATTAACATCACGGACTCTCCTGATGTTAATCGGGTCTTGATTCGCTTGACGCTGCTG,2.26
8,CCGATTAACATCAGGAAGTTCCATGATGTTAATCGGGTCTTGATTCGCTTGACGCTGCTG,1.48
9,CCGATTAACATCAACGGAATTTCTGATGTTAATCGGGTCTTGATTCGCTTGACGCTGCTG,1
10,CCGATTAACATCACGGACATTCCTGATGTTAATCGGGTCTTGATTCGCTTGACGCTGCTG,1.97
11,CCGATTAACATCACGGAAAATTCTGATGTTAATCGGGTCTTGATTCGCTTGACGCTGCTG,1.15
12,CCGATTAACATCACGGACTGTCCTGATGTTAATCGGGTCTTGATTCGCTTGACGCTGCTG,2.22
13,CCGATTAACATCAGGCAAAACCCTGATGTTAATCGGGTCTTGATTCGCTTGACGCTGCTG,3.28
14,CCGATTAACATCAGGAAAGTTCCTGATGTTAATCGGGTCTTGATTCGCTTGACGCTGCTG,1.9
15,CCGATTAACATCAGGAGATTCCATGATGTTAATCGGGTCTTGATTCGCTTGACGCTGCTG,1.66
16,CCGATTAACATCAGGAAATTTCATGATGTTAATCGGGTCTTGATTCGCTTGACGCTGCTG,1.4
17,CCGATTAACATCAGGATATGCCCTGATGTTAATCGGGTCTTGATTCGCTTGACGCTGCTG,1.7
18,CCGATTAACATCAAGATCCCTTGTGATGTTAATCGGGTCTTGATTCGCTTGACGCTGCTG,1.08
19,CCGATTAACATCAGAGAATTTCCTGATGTTAATCGGGTCTTGATTCGCTTGACGCTGCTG,1.55
20,CCGATTAACATCAGGAATAGCCCTGATGTTAATCGGGTCTTGATTCGCTTGACGCTGCTG,1.9

row,Sequence,binding signal [z-score]
1,CCGATTAACATCAGGAAGTGCCCTGATGTTAATCGGGTCTTGATTCGCTTGACGCTGCTG,2.55
2,CCGATTAACATCAGGAAAACTCCTGATGTTAATCGGGTCTTGATTCGCTTGACGCTGCTG,1.4
3,CCGATTAACATCAGAAACTTTCCTGATGTTAATCGGGTCTTGATTCGCTTGACGCTGCTG,2.07
4,CCGATTAACATCAGGAATGTCCATGATGTTAATCGGGTCTTGATTCGCTTGACGCTGCTG,1.06
5,CCGATTAACATCAGGAATTCTCCTGATGTTAATCGGGTCTTGATTCGCTTGACGCTGCTG,1.31
6,CCGATTAACATCAAAATTCCGGATGATGTTAATCGGGTCTTGATTCGCTTGACGCTGCTG,1.54
7,CCGATTAACATCAAGGACATTCCTGATGTTAATCGGGTCTTGATTCGCTTGACGCTGCTG,1.43
8,CCGATTAACATCAAAGAATTTCCTGATGTTAATCGGGTCTTGATTCGCTTGACGCTGCTG,1.45
9,CCGATTAACATCACGGAAGTTCCTGATGTTAATCGGGTCTTGATTCGCTTGACGCTGCTG,2.56
10,CCGATTAACATCACGGAACTTCCTGATGTTAATCGGGTCTTGATTCGCTTGACGCTGCTG,2.23
11,CCGATTAACATCACGGTCTTTCCTGATGTTAATCGGGTCTTGATTCGCTTGACGCTGCTG,2.62
12,CCGATTAACATCACGGAGTTTCCTGATGTTAATCGGGTCTTGATTCGCTTGACGCTGCTG,3.34
13,CCGATTAACATCACGGAGATTCCTGATGTTAATCGGGTCTTGATTCGCTTGACGCTGCTG,2.72
14,CCGATTAACATCAAGGCATTTCCTGATGTTAATCGGGTCTTGATTCGCTTGACGCTGCTG,1.06
15,CCGATTAACATCACGGCATTTCCTGATGTTAATCGGGTCTTGATTCGCTTGACGCTGCTG,1.96
16,CCGATTAACATCAGGCATTTCCATGATGTTAATCGGGTCTTGATTCGCTTGACGCTGCTG,1.13
17,CCGATTAACATCACGGAAAAGCCTGATGTTAATCGGGTCTTGATTCGCTTGACGCTGCTG,1.34
18,CCGATTAACATCAAACCCTACTGTGATGTTAATCGGGTCTTGATTCGCTTGACGCTGCTG,1.19
19,CCGATTAACATCAGGACAGTCCATGATGTTAATCGGGTCTTGATTCGCTTGACGCTGCTG,1.46
20,CCGATTAACATCAGGAAATTCTATGATGTTAATCGGGTCTTGATTCGCTTGACGCTGCTG,1.08
